According to PubChem BioAssay:
Active and inactive are the calls of the source.

Legend:
[1] = binders of probe aFSTL3 on microarray, primary screen, stem cell growth factor project, biochemical, small-molecule microarray, fluorescence 635/667 (AID 1064); conditions: higher = more signal;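 further: measures binding of the biotinylated anti-FSTL3 antibody to printed compounds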
[2] = binders from COS7 lysate, DM2A8 probe, primary screen, torsin A project, cell lysate, small-molecule microarray, fluorescence 635/667 (AID 1065); conditions: higher = more signal, COS7 lysate expressing mutant human TOR1A
[3] = binders of probe aFGF2 on microarray, primary screen, stem cell growth factor project, biochemical, small-molecule microarray, fluorescence 635/667 (AID 1067); conditions: higher = more signal;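 further: measures binding of biotinylated aFGF2 protein to printed compounds on slides; z-score merges feature fluorescence and signal-to-noise across triplicate slides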
[4] = binders of probe aFGF10 on microarray, primary screen, stem cell growth factor project, biochemical, small-molecule microarray, fluorescence 635/667 (AID 1071); conditions: higher = more signal;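 further: score merges 667 nm spot intensity and signal to noise from triplicate slides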
[5] = biological target: Neurogenic locus notch homolog protein 2 (Homo sapiens) (UniProt Q04721); assay: Notch2 binders on small-molecule microarrays, primary screen, biochemical, small-molecule microarray, 635 nm fluorescence, stem cell growth factors (AID 1073); conditions: Notch2 binding, higher = more signal
[6] = biological target: Pro-neuregulin-1, membrane-bound isoform (Homo sapiens) (UniProt Q02297); assay: NRG1 binders on small-molecule microarrays, primary screen, psychiatric disease protein project, biochemical, small-molecule microarray, fluorescence 635/667 (AID 1075); conditions: NRG1 binding, 635 nm fluorescence, higher = more signal;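 further: score combines 667 nm spot fluorescence with signal to noise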
[7] = system: Neuregulin-1 EGF-like domain; assay: binders of neuregulin-1 EGF-like domain, primary screen, biochemical, small-molecule microarray, 635 nm fluorescence (AID 1081); conditions: small-molecule microarray binding, higher = more signal;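 further: binding of the protein to compounds printed on small-molecule microarray slides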
[8] = FRG1 promoter luciferase signal modulators, primary screen, FRG1 inhibition for FSHD, cell-based, C2C12 myotubes, firefly/Renilla luciferase, luminescence (AID 1084); conditions: higher = more signal, called active from +8 up or from −8 down
[9] = binders of probe aFST on microarray, primary screen, stem cell growth factor project, biochemical, small-molecule microarray, fluorescence 635/667 (AID 1086); conditions: higher = more signal;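 further: score merges 667 nm fluorescence with signal-to-noise of each printed compound spot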
[10] = binders of probe aHhip on microarray, primary screen, stem cell growth factor project, biochemical, small-molecule microarray, fluorescence 635/667 (AID 1087); conditions: higher = more signal;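 further: score merges spot fluorescence at 667nm with spot signal to noise ratio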
[11] = system: PRMT1 (protein arginine N-methyltransferase 1); assay: PRMT1 binders on small-molecule microarrays, primary screen, biochemical, small-molecule microarray, 635 nm fluorescence (AID 1088); conditions: small-molecule microarray binding, higher = more signal;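 further: binding of Prmt1 protein to compounds spotted on small-molecule microarray slides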
[12] = yeast growth modulation, basal conditions, primary screen, YJM789 clinical isolate, OD600, 24 h (AID 1089);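 further: growth of clinical yeast isolate S. cerevisiae YJM 789 seeded 1000 cells per well; test concentration not given here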; conditions: S. cerevisiae YJM789 growth, higher = more signal, called active from +8 up or from −8 down
[13] = fission yeast growth modulation, primary screen, strain 972, OD600, 24 h, no modulator (AID 1090);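 further: basal condition with compound alone and no growth modifier present; test concentration not given here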; conditions: S. pombe 972 growth, higher = more signal, called active from +8 up or from −8 down
[14] = S. cerevisiae growth modulation with rapamycin, primary screen, strain BY4716, OD600, 96 h (AID 1091); conditions: higher = more signal, called active from +8 up or from −8 down; further: test concentration not given here
[15] = biological target: Torsin-1A-interacting protein 2 (Homo sapiens) (UniProt Q8NFQ8); assay: LULL1 binders on small-molecule microarray, primary screen, cell lysate, human LULL1 lysate, 635/667 nm fluorescence (AID 1092); conditions: hLULL1 lysate binding, 635 nm fluorescence, higher = more signal;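 further: probe is lysate of COS7 cells overexpressing human LULL1; score merges per-feature 667 nm fluorescence with signal-to-noise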
[16] = E. coli growth modulation, two-sided OD650, primary screen, E. coli filamentation project, strain DRC41, 24 h (AID 1093); conditions: OD650, 24 h, higher = more signal, called active from +8 up or from −8 down;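 further: MC1000 strain lacking acrAB efflux and sulA so SOS filamentation is blocked; test concentration not given here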
[17] = small-molecule microarray binders of probe aLefty2, primary screen, biochemical, biotinylated probe, 635/667 nm fluorescence (AID 1094); conditions: higher = more signal;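 further: score merges spot fluorescence near 667 nm with spot signal-to-noise ratio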
[18] = system: Noggin (protein binding on small-molecule microarray); assay: Noggin binders on small-molecule microarray, primary screen, biochemical, 635/667 nm fluorescence (AID 1095); conditions: 635 nm fluorescence, higher = more signal;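 further: score merges 667 nm feature fluorescence with signal to noise over triplicate slides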
[19] = biological target: Neurogenic locus notch homolog protein 3 (Homo sapiens) (UniProt Q9UM47); assay: NOTCH3 binders on small-molecule microarray, primary screen, biochemical, 635/667 nm fluorescence (AID 1096); conditions: NOTCH3 binding, 635 nm fluorescence, higher = more signal
[20] = small-molecule microarray binders of probe aEGFR, primary screen, biochemical, biotinylated probe, 635/667 nm fluorescence (AID 1097); conditions: higher = more signal;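 further: probe is a biotinylated anti-EGFR antibody binding compounds printed on slides; score combines fluorescence near 667 nm and signal to noise of each spot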

Pro-neuregulin-1, membrane-bound isoform (Homo sapiens), sequence (Q02297 whole entry, looked up, the tested form may be a part, canonical isoform): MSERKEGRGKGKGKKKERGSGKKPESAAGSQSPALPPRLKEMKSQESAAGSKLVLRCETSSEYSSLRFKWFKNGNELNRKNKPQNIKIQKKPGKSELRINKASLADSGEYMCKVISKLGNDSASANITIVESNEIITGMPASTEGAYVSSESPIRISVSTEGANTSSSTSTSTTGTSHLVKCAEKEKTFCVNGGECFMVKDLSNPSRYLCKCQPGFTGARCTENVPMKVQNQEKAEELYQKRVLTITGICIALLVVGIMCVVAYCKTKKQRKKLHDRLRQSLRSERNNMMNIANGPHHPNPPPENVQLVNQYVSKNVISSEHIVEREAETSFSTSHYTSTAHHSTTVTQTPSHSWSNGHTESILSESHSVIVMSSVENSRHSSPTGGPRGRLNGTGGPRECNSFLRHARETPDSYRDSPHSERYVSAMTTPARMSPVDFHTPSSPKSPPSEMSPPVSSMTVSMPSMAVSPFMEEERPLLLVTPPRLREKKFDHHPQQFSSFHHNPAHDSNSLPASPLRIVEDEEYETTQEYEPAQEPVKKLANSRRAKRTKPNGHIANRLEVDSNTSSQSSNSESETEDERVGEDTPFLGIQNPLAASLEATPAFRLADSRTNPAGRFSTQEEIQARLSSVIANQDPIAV
Neurogenic locus notch homolog protein 2 (Homo sapiens), sequence (Q04721 whole entry, looked up, canonical isoform): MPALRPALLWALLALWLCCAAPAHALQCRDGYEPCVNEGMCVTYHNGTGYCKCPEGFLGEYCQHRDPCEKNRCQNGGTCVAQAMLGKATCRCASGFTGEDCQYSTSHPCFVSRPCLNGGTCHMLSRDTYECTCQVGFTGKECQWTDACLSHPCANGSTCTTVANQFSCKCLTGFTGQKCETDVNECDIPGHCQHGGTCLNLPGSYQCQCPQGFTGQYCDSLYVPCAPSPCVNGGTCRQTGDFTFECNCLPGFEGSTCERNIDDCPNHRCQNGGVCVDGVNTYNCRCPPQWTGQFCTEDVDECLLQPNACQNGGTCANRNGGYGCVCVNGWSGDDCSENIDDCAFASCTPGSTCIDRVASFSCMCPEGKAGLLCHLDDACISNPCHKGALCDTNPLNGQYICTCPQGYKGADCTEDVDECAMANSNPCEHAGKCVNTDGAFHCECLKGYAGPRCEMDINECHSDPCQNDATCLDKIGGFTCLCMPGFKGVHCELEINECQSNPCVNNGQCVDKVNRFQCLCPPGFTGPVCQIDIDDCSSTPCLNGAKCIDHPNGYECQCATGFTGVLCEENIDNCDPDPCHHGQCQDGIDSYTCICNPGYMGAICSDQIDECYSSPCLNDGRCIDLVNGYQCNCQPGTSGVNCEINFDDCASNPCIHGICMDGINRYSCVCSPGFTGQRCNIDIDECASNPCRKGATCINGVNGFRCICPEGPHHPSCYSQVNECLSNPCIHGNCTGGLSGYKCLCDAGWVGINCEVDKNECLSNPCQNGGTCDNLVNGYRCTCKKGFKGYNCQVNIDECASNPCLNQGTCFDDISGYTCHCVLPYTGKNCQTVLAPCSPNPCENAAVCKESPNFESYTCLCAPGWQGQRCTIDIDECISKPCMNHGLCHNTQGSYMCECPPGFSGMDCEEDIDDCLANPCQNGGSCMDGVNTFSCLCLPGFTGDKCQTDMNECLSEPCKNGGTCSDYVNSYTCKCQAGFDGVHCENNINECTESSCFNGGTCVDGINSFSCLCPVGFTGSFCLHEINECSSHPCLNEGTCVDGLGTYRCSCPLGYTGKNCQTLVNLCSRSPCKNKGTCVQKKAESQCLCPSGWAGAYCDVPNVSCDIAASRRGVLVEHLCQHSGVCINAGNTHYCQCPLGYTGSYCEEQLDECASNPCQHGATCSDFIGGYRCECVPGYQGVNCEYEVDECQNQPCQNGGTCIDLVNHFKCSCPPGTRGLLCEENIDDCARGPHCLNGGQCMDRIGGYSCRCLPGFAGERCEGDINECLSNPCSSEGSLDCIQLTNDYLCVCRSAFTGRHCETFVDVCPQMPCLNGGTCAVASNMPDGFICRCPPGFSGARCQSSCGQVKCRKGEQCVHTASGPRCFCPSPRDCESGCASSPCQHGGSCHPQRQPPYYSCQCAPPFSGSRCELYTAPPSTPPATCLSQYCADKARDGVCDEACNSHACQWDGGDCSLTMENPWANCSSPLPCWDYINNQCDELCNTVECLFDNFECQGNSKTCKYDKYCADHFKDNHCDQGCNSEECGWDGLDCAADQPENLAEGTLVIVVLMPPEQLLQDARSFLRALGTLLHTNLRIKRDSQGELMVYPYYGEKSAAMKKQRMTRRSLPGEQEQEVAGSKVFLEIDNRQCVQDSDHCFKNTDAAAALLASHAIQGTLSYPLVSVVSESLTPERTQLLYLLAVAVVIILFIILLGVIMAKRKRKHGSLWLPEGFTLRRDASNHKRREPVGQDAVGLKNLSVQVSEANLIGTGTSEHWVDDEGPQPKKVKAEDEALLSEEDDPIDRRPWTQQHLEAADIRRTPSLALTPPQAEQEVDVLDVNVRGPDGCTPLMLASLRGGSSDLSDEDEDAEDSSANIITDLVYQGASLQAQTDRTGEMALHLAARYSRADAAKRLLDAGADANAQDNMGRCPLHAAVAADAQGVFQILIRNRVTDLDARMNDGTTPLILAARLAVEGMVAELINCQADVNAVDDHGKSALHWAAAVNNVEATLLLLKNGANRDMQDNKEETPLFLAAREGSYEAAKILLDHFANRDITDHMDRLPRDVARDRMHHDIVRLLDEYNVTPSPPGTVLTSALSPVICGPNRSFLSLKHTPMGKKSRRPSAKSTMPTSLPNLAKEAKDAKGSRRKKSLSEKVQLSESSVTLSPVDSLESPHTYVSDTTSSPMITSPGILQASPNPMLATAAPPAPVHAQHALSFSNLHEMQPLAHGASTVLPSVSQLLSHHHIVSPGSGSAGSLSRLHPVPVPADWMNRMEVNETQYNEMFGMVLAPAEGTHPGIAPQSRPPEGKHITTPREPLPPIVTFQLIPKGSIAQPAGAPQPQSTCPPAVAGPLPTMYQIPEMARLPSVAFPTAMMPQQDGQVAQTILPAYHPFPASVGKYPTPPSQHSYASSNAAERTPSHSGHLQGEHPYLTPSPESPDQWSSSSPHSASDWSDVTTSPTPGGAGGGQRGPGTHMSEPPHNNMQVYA
Torsin-1A-interacting protein 2 (Homo sapiens), sequence (Q8NFQ8 whole entry, looked up): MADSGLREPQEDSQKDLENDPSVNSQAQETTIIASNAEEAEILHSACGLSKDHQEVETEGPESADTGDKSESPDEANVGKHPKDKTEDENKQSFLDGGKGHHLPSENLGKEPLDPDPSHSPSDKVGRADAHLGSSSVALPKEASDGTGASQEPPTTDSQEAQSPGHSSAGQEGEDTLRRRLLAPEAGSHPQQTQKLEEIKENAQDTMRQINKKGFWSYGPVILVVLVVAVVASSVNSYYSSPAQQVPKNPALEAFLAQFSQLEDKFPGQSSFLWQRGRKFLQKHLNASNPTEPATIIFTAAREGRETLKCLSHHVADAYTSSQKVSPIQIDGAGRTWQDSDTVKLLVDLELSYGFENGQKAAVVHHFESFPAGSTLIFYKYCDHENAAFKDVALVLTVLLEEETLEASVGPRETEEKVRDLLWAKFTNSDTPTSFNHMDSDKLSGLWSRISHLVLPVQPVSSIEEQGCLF

| Structure (SMILES) | composite z-score [1] | composite z-score [2] | composite z-score [3] | composite z-score [4] | composite z-score [5] | composite z-score [6] | composite z-score [7] | z-score [8] | composite z-score [9] | composite z-score [10] | composite z-score [11] | z-score [12] | z-score [13] | z-score [14] | composite z-score [15] | z-score [16] | composite z-score [17] | composite z-score [18] | composite z-score [19] | composite z-score [20] |
| --- | --- | --- | --- | --- | --- | --- | --- | --- | --- | --- | --- | --- | --- | --- | --- | --- | --- | --- | --- | --- |
| CN1C(=O)[C@@H]2[C@@H](CC(COc3ccccc3)=C([C@H](O)CCc3ccccc3)[C@@H]2CO)C1=O | -0.138 | 0.342 | -0.103 | -0.195 | -0.492 | -0.207 | -0.0233 | -2.39 (inactive) | -0.167 | -0.236 | -0.268 | 0.0937 (inactive) | -1.87 (inactive) | -0.537 (inactive) | -0.551 | 2.41 (inactive) | -0.0971 | -0.358 | -0.932 | -0.0947 |
| COCCOC(=O)N1C(=O)[C@@]2(c3cc(C#CCC(C(=O)OC)C(=O)OC)ccc31)[C@H](c1ccc(OCCO)cc1)N1[C@H](c3ccccc3)[C@H](c3ccccc3)OC(=O)[C@H]1[C@@H]2C(=O)Nc1nc2ccccc2s1 | -0.0598 | 0.215 | -0.17 | 0.383 | 1.22 | -0.0762 | 1.23 | 4.65 (inactive) | 0.524 | -0.148 | 1.57 | 2.28 (inactive) | 2.31 (inactive) | 4.03 (inactive) | 0.828 | 2.5 (inactive) | -0.122 | 0.994 | 1.1 | -0.04 |
| O=C1[C@@H]2[C@@H](CC(COc3ccccc3)=C3[C@@H](CCc4ccccc4)OB(O)C[C@@H]32)C(=O)N1Cc1ccccc1 | -0.559 | 0.242 | -0.0737 | 0.265 | 0.697 | 0.81 | -0.113 | 0.0109 (inactive) | 0.531 | -0.289 | -0.0537 | -0.402 (inactive) | -1.04 (inactive) | 0.297 (inactive) | 0.828 | -0.874 (inactive) | -0.274 | 0.204 | 0.359 | -0.116 |
| COCCOC(=O)N1C(=O)[C@@]2(c3cc(C#CC4(O)CCCCCC4)ccc31)[C@H](c1ccc(OCCO)cc1)N1[C@H](c3ccccc3)[C@H](c3ccccc3)OC(=O)[C@H]1[C@@H]2C(=O)Nc1nc2ccccc2s1 | 0.676 | 0.54 | -0.0234 | 0.874 | 1.32 | 0.526 | 1.04 | 3.79 (inactive) | 1.08 | 0.245 | 1.54 | 1.76 (inactive) | 1.05 (inactive) | 2.93 (inactive) | 1.57 | 0.11 (inactive) | 0.225 | 1.42 | 1.05 | 0.219 |
| COC(=O)C(CC#Cc1ccc2c(c1)[C@]1(C(=O)N2)[C@H](C(=O)Nc2nc3ccccc3s2)[C@H]2C(=O)O[C@H](c3ccccc3)[C@H](c3ccccc3)N2[C@@H]1c1ccc(OCCO)cc1)C(=O)OC | 0.156 | 0.444 | -0.0036 | 1.05 | 1.4 | 1.87 | 1.24 | 1.9 (inactive) | 0.846 | -0.137 | 1.55 | -0.442 (inactive) | -0.144 (inactive) | 1.37 (inactive) | 3.18 | 2.96 (inactive) | 0.0973 | 1.59 | 1.08 | 0.0766 |
| COC(=O)[C@@]1(Cc2ccccc2)[C@H]2c3cc(C(=O)N4CCCC4)n(CCSCCO)c3C[C@H]2CN1C(=O)c1ccccc1 | 0.729 | 0.773 | 0.457 | 0.525 | 1.83 | 1.66 | 1.37 | -0.906 (inactive) | 0.894 | 0.189 | 0.465 | 0.118 (inactive) | 0.307 (inactive) | -0.0727 (inactive) | 3.67 | -1 (inactive) | 0.788 | 0.511 | 0.899 | 0.0971 |
| O=C1C[C@@](C(=O)NCc2ccccc2)(c2ccc([N+](=O)[O-])cc2)[C@@H](c2ccc(CO)cc2I)N1CC12CC3CC(CC(C3)C1)C2 | -0.262 | 0.656 | -0.0412 | 0.831 | 1.2 | 0.656 | 1.15 | -1.32 (inactive) | 0.572 | 0.261 | 1.55 | -0.369 (inactive) | -0.613 (inactive) | 2.84 (inactive) | 2.61 | -0.343 (inactive) | 0.0578 | 1.8 | 1.09 | 0.0042 |
| Cc1nc2cc(Br)ccc2c(=O)n1Cc1cccc(O)c1 | -0.473 | 0.116 | 0.0275 | 0.659 | 0.418 | -0.134 | 1.06 | 0.156 (inactive) | 0.314 | 0.409 | 1.57 | 0.104 (inactive) | -1.84 (inactive) | -0.973 (inactive) | 1.16 | 1.22 (inactive) | -0.0607 | 1.33 | -0.108 | -0.0474 |
| COCCOC(=O)N1C(=O)[C@@]2(c3cc(C#CC4(O)CCCCCC4)ccc31)[C@H](C(=O)N1CCN(c3ncccn3)CC1)[C@H]1C(=O)O[C@H](c3ccccc3)[C@H](c3ccccc3)N1[C@@H]2c1ccccc1OCCO | -0.215 | 0.825 | -0.0195 | 0.452 | 1.08 | 0.239 | 1.05 | 0.041 (inactive) | 0.474 | 0.0515 | 1.2 | 2.56 (inactive) | 2.26 (inactive) | 7.55 (inactive) | 1.79 | -0.267 (inactive) | -0.0795 | 1.04 | 1.08 | 0.0436 |
| Cc1ccccc1C(O)C1C=CC2C(=O)N(c3ccccc3)C(=O)C2N1Nc1ccc([N+](=O)[O-])cc1 (stereo not given) | -0.0848 | 0.804 | -0.0271 | 0.681 | 1.07 | 1.87 | 1.27 | -1.24 (inactive) | 0.886 | -0.189 | 1.45 | -0.715 (inactive) | 0.796 (inactive) | 2.67 (inactive) | 3.39 | 0.13 (inactive) | 0.0839 | 0.327 | 1.05 | 0.156 |
| O=C1[C@@]23C=C(Br)[C@H](C[C@@H]2COC3)[C@@]12CO2 | -0.325 | 0.422 | -0.112 | 0.38 | 0.32 | 0.0504 | 0.0447 | -0.214 (inactive) | 0.159 | -0.268 | -0.186 | 0.108 (inactive) | -1.34 (inactive) | 0.0993 (inactive) | -0.498 | -1.39 (inactive) | -0.124 | 0.648 | 0.574 | -0.184 |
| Cc1ccc(S[C@]2(C(=O)NC(C)C)CC(=O)N(Cc3ccccc3Cl)[C@@H]2c2ccc(CO)cc2)cc1 | 0.827 | -1.59 | -0.0474 | -0.519 | -0.266 | 1.03 | 1.37 | -3.34 (inactive) | -0.519 | -0.169 | -0.577 | -0.651 (inactive) | -1.13 (inactive) | -0.072 (inactive) | 2.06 | -1.29 (inactive) | 0.0425 | -0.82 | -0.452 | -0.227 |
